Drawing on PubChem BioAssay AID504848 (National Center for Advancing Translational Sciences (NCATS), 2011), this text covers Potency for 28 compounds.

Out of some 2,300 compounds screened, about 1,400 (61%) were called active. Inconclusive results (about 29%) are left out. Calls come from the whole dose curve; as a rule, active = well fitted inhibition curve with a large enough effect; inconclusive = small, poorly fitted or top-dose-only effect, or effect the other way; inactive = no such curve, though single readings can be large or run the other way. The set was probably picked from earlier hits. The list shows a part of the results.
Potency is the fitted concentration of half-maximal effect.

A short description of this assay: Confirmation screen for delayed death inhibitors of the malarial parasite plastid, 96 hour incubation. Note: nearly all actives have a fitted effect of over 60% in size. Conditions: P. falciparum luciferase growth in erythrocytes; series mostly up to 28.7 µM. The gist of the method:
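Two-generation (96 h, 37 C) exposure of P. falciparum carrying an integrated firefly luciferase reporter in erythrocytes, 0.1% parasitemia and 2% hematocrit final, Albumax-supplemented RPMI. Luminescence decrease measures growth inhibition.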
For the compound `COc1ccc2c(c1OC)C(=O)OC2Nc1nc(-c2ccccc2)cs1` (stereo not drawn), the Potency result is “inactive”.

As to `Cc1cccc(N/N=C(\C(N)=O)C2=NC(C)(C)Cc3ccccc32)c1`, the Potency was 3.98 µM (active).

As to `COc1ccc(CCn2c(C(C)C)nc3c(c(=O)c4ccccc4n3C)c2=O)cc1`, the Potency was 3.16 µM (active).

Regarding `COc1ccc(CN2CCC(Oc3ccc(C(=O)NCc4ccccn4)cc3)CC2)c(F)c1`, the Potency is 12.6 µM (active).

Take `Cn1c(CCN2CCCCC2)nc2cc(NS(=O)(=O)c3ccc(F)cc3)ccc21`: the Potency is 12.6 µM (active).

For `Cc1cccc(C)c1OCCn1nc(C(=O)O)c2ccccc2c1=O`, the Potency entry was “inactive”.

On to `CCOC(=O)C1(CCc2ccccc2)CCN(Cc2ccccn2)CC1`, for which the Potency was 2.51 µM (active).

In the case of `CCC(=O)NC(=S)Nc1ccc(NC(=O)c2ccc(C)c([N+](=O)[O-])c2)cc1`, the Potency was 10 µM (active).

Turning to `O=C(Nc1ccccc1[N+](=O)[O-])c1cc(S(=O)(=O)N2CCOCC2)cs1`, the Potency was 14.1 µM (active).

Turning to `Brc1ccccc1-c1nnc(COc2ncnc3c2cnn3-c2ccccc2)o1`, the Potency entry was “inactive”.

Take `CCCNC(=O)COc1coc(CN2CCN(c3cccc(Cl)c3)CC2)cc1=O`: the Potency is 10 µM (active).

Turning to `Cc1c(OCC(=O)NCC(O)c2ccccc2)ccc2c3c(c(=O)oc12)CCC3` (stereo not drawn), the Potency is 10 µM (active).

With `CCCC(=O)Nc1nnc(CC(=O)N2CCCC2)s1`, the Potency entry was “inactive”.

As to `Cc1ccccc1C1=NC(C(F)(F)F)(C(F)(F)F)c2c(n(-c3ccc(F)cc3)c(=O)[nH]c2=O)N1`, the Potency is 11.2 µM (active).

`Cn1c(=O)[nH]c(=O)c2c1nc(SCCN1CCCCC1)n2CCCc1ccccc1`: the Potency is 5.01 µM (active).

Consider `Cc1[nH]c(C)c(C(=O)/C=C/c2ccc([N+](=O)[O-])cc2)c1C`, for which the Potency is 7.94 µM (active).

For the compound `Fc1ccc(Nc2nc(N3CCOCC3)nc(N3CCOCC3)n2)cc1`, the Potency was 12.6 µM (active).

In the case of `COc1ccc(NC(=O)CSc2ccc(-c3ccco3)nn2)c(OC)c1`, the Potency was 11.2 µM (active).

With `CCOc1ccc(NC(=O)C[n+]2ccc(N(C)C)cc2)cc1`, the Potency was 0.501 µM (active).

For the compound `O=S1(=O)C=C(Sc2nnc(-c3ccccc3)o2)c2ccccc21`, the Potency was 14.1 µM (active).

For `O=C(Nc1ccsc1C(=O)O)c1cccc(C(F)(F)F)c1`, the Potency entry is “inactive”.

As to `CCCN(CCC)c1ccc(CC(=O)NC(C)Cc2ccccc2)cc1` (stereo not drawn), the Potency is 12.6 µM (active).

For `O=S(=O)(NCC(O)c1ccccc1)c1cc(Cl)sc1Cl` (stereo not drawn), the Potency result was “inactive”.

`C(=N\N(c1ccccc1)c1ccccc1)/c1ccccn1`: the Potency entry is “inactive”.

Consider `O=C(NCc1ccccn1)c1cc(-c2ccc(-c3ccccc3)cc2)nc2ccccc12`, for which the Potency was 15.8 µM (active).

In the case of `Cc1cc(=O)n2nc(N3CCCC(C(=O)NCc4ccc(Cl)cc4)C3)sc2n1` (stereo not drawn), the Potency was 11.2 µM (active).

Regarding `O=C(COc1ccc(Cl)cc1)NCc1nnc2c3ccccc3c(-c3ccccc3)nn12`, the Potency is 12.6 µM (active).

As to `CN1c2ccccc2C(C)(C)C12CC(c1ccc(S(=O)(=O)N3CCCCC3)cc1)=NO2` (stereo not drawn), the Potency was 5.01 µM (active).
